Sampled rows, rich in hits. Any-hit rate of the full collection: about 12%.
USP28 block: blocks human USP28 ubiquitin-rhodamine cleavage. Q96RU2. purified USP28, Ub-rhodamine cleavage fluorescence, 30 min. inhibition, % at 25 µM. actives 3% (n = 47,000). AID 1645857
OTUD3 block: blocks human OTUD3 ubiquitin-rhodamine cleavage; Q5T2D3; purified OTUD3, Ub-rhodamine fluorescence, 2 h; inhibition, % at 25 µM; actives 0.7% (n = 47,000); AID 1645858
Target sequence (Q5T2D3 whole entry, looked up): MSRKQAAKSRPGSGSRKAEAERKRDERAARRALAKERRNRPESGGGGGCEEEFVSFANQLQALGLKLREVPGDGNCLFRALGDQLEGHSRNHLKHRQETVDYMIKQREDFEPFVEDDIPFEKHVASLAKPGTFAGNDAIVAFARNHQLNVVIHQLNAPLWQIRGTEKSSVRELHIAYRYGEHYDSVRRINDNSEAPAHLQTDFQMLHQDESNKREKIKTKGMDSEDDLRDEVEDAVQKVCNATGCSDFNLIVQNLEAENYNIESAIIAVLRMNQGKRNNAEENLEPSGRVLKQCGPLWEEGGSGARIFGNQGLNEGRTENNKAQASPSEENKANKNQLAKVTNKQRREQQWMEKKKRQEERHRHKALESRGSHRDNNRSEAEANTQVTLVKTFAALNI
USP30 inh: human USP30 deubiquitinase inhibition; actives 5.3% (n = 47,000); inhibition, % at 25 µM; purified USP30, Ub-rhodamine cleavage fluorescence
USP17 block: blocks human USP17 ubiquitin-rhodamine cleavage. AID 1645855. inhibition, % at 50 µM. A8MUK1. purified USP17, Ub-rhodamine cleavage fluorescence, 3 h. actives 6.5% (n = 47,000)
Hits are given with their value; . = inactive; / = not tested or not shown. Cut-off read from the data, not from the text of the source: active = inhibition above about 30%; inactive = the rest.

SMILES	USP28 block	OTUD3 block	USP30 inh	USP17 block
O=C(NC1CCOCC1)N1CCC2(CC1)OC(=O)N(Cc1ccccc1)c1ccccc12	.	.	.	.
CCc1ccc(NC(=O)CSc2ccc(N3CCC(C(=O)NC4CC4)CC3)nn2)cc1	67	38	62	62
COc1ccccc1-c1nc(-c2nnn(Cc3cccc(F)c3)c2C)no1	56	.	.	.
O=C1N(Cc2cccc(Cl)c2)CCN1c1ccc(F)cc1F	47.8	.	.	.
COc1ccc(-n2c(C)cc(/C=C3/C(=N)N4C(c5ccccc5)=CSC4=NC3=O)c2C)cc1	.	.	.	.
O=C(c1cc2c(s1)CN(C1CC1)C2)N1CCN(c2ccccc2)CC1	/	.	/	.
O=C(COc1cccc(F)c1)NC(Cc1ccccc1)c1nc2ccccc2[nH]1 (centres undefined)	.	.	.	46
O=C(Nc1ccc(C(F)(F)F)cc1)C1CC(=O)N(c2ccc3c(c2)OCCO3)C1 (centres undefined)	.	.	34.1	34.7
O=C1[C@@H]2Cc3ccccc3CN2C(=O)N1c1ccccc1[N+](=O)[O-]	.	.	.	.
Cc1ccc(NC(=O)c2nnn(-c3ccccc3)c2C)c(C)c1	.	.	.	.
CC(C)(C)C(=O)NC(c1ccccc1)c1nnc(N2CCOCC2)o1 (centres undefined)	73.7	.	.	.
CC(C)CC(NC(=O)c1ccc(Cl)cc1Cl)c1nc2ccccc2[nH]1 (centres undefined)	.	.	.	69.1
O=C(NCc1ccc2c(c1)OCO2)c1ccc(C2SCC(=O)N2Cc2ccco2)cc1 (centres undefined)	.	.	.	56.3
CC(=O)Nc1ccc(NC(=O)Nc2ccc(F)cc2)cc1	.	.	30	34
Cc1ccc2c(c1)c(=O)c(C(=O)c1ccc(F)cc1)cn2CC(=O)Nc1ccc2c(c1)OCCO2	.	.	.	70
COC(=O)C1CN(C(=O)C2(N)CCCC2)CCN(C2CCOCC2)C1 (centres undefined)	.	.	.	.
CCOc1ccc2nc3c(cc2c1)CN(C1CC1)C(=O)CO3	.	.	.	.
CCOC(=O)c1ccccc1NC(=O)C(=O)CC(=O)c1ccc(OC)cc1	.	.	.	31.4
Cc1ccc(NC(=O)Cc2ccc(-c3ccccc3)cc2)c(C)c1	.	.	.	.
FC(F)(F)c1ccc(Oc2ccc(-c3ccccc3)cc2)nc1	.	.	.	.
COc1ccnc2c1c(=O)n(CC(=O)N1CCCC1)c(=O)n2C	.	.	.	.
Cc1ccc(Cn2cc(-c3noc(-c4ccncc4)n3)nn2)cc1	.	.	.	79
O=C(NCc1ccc(F)cc1)c1ccc(N2CCCC2)nn1	.	.	.	33.4
COc1cc(/C=C2\Oc3cc(OCC=C(C)C)ccc3C2=O)cc(OC)c1OC	.	.	.	.
CCN1C(=O)COc2cc(-c3noc(C(=O)NCc4ccccn4)n3)ccc21	.	.	.	.
SMILES	USP28 block	OTUD3 block	USP30 inh	USP17 block
O=C(C[C@@H]1CCN2C[C@@H]1CCCOc1ccccc1CN(C(=O)COc1ccccc1)CC2=O)N1CCOCC1	55	.	79	71
Cc1ccc(-c2nc(NC(=O)COc3ccc(Cl)cc3)no2)cc1	89.1	.	.	92.7
COc1cc(C2CC(=O)Nc3nc(-c4ccccc4)[nH]c(=O)c32)cc(OC)c1O (centres undefined)	65	47	66	82
O=C(NCc1csc(-c2ccccc2)n1)c1ccccc1F	.	.	.	.
O=C(Oc1ccccc1Br)c1ccc(Cl)c(S(=O)(=O)N2CCCCC2)c1	.	.	.	.
O=C(NC1CCCC1)c1cc(-c2cccnc2)n(-c2ccccc2)n1	.	.	32.5	.
Cc1cccnc1Nc1cccc(C2CCCN2CC(N)=O)n1 (centres undefined)	.	.	.	.
COc1cccc(C(=O)Nc2ccccc2C(=O)NCCc2ccccc2)c1	.	.	49.3	.
c1ccc(-c2nc3sc4c(NCc5ccccn5)ncnc4c3c3c2CCC3)cc1	.	.	.	.
Cc1cc(=O)n(CC(=O)Nc2ccc(F)cc2)c(Nc2ccc(F)cc2)n1	.	.	.	.
O=C(COc1ccc(F)cc1)Nc1cnc(-c2ccc(Cl)cc2)nc1	.	.	35	74
COc1ccc(-c2noc(C3CCCN3C(=O)Nc3ccc(C)cc3C)n2)cc1 (centres undefined)	.	.	33	.
COc1ccc(S(=O)(=O)N2CCC[C@@H](Cn3nnc(-c4ccncc4)n3)C2)cc1	.	.	.	.
Cc1cccc(NC(=O)c2ccn(COc3ccc(F)cc3)n2)n1	.	.	.	.
COc1ccc(C(=O)/C=C\c2cn(CCC(=O)O)nc2-c2ccc(OC)c(OC)c2)cc1	.	.	.	.
CS(=O)(=O)c1cccc(C(=O)Nc2sc3c(c2C(N)=O)CCCC3)c1	.	.	.	36
CC1(C)Cc2c(sc3nc(SCc4ccccc4Cl)nc(N)c23)CO1	.	.	.	.
Cc1sc2ncnc(OCc3ccc(F)cc3Cl)c2c1C	57.6	.	.	.
O=C(Nc1nc(-c2ccc3c(c2)CCN3C(=O)C2CC2)cs1)c1cccnc1	.	.	.	.
O=C(NCc1csc(-c2ccccc2)n1)c1cc(F)cc2c1OCOC2	.	.	.	33.0
c1ccc2ncc(CN3CCC[C@H]3c3nc(-c4ccc(-n5ccnc5)nc4)no3)cc2c1	.	.	.	40.6
O=C(O)[C@@H]1Cc2nc[nH]c2CN1	.	.	.	.
O=C(NCc1ccncc1)c1nc(-c2ccncc2)no1	.	.	.	.
O=C(/C=C/c1cccc([N+](=O)[O-])c1)N1CCc2ccccc21	.	.	.	.
NCCCC(N)CC(=O)NCCCC(N)CC(=O)NCCCC(N)CC(=O)NCCCC(N)CC(=O)NCCCC(N)CC(=O)NCCCC(N)CC(=O)NC1C(NC2=N[C@@H]3C(=O)NC[C@@H](O)[C@H]3N2)OC(CO)C(OC(N)=O)C1O (some centres undefined)	.	.	32	.
SMILES	USP28 block	OTUD3 block	USP30 inh	USP17 block
CCOC(=O)N1CCN(S(=O)(=O)c2ccc(C(=O)Nc3ccc(OCC)cc3)cc2)CC1	.	.	.	.
Cc1c(C)c2ccc(OCC(=O)N3CCC(Cc4ccccc4)CC3)cc2oc1=O	41.8	.	47.7	.
CCOc1ccc(NC(=O)c2cccc(-n3cnnc3)n2)cc1	.	.	.	.
NC(=O)c1cc(-c2csc(NNc3ccccc3)n2)ccc1O	.	.	.	47.0
COc1ccc(-c2nnc3ccc(SCC(=O)N4CCCCC4)nn23)cc1	.	.	.	.
O=C(c1ccc(F)cc1)N1CCc2cc(-c3csc(Nc4ccccc4)n3)ccc21	.	.	.	.
CCc1nc(N2CCCC2=O)sc1C(=O)Nc1cccc(C)c1	48.8	.	.	/
CC(C)c1ccc(NC(=O)c2cc3cccnc3n(C)c2=O)cc1	.	.	.	.
CCOc1ccc2nc(C(=O)N3CCN(c4ccccn4)CC3)cn2n1	.	.	.	.
CCC(Sc1ccc2nnc(CCNC(=O)c3ccc(OC)cc3)n2n1)C(=O)OC (centres undefined)	.	.	.	.
O=C(NCc1ccc(-c2nc3cnccc3o2)cc1)c1ccccc1Cl	.	.	.	38
O=C(c1cc2ccccc2o1)N1CC=C(c2ccccc2)CC1	34	32	50	36
Nc1ncc(-c2ccc(C(F)(F)F)cc2)c(C2CCCNC2)n1 (centres undefined)	.	.	.	.
